This is one part of a sample in which hits are shown more often than they occur.
Dicer inh – human Dicer pre-microRNA cleavage inhibition. cat-ELCCA pre-miR-21 Dicer processing, chemiluminescence; active compounds read high. z-score at 25 µM. 47,000 compounds, 6% hits. AID 1347074; in the data active = z-score above about 3, passing the limit was not always enough;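 note: higher signal means more uncleaved substrate so more Dicer inhibition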
A number is an active result; – = inactive.

SMILES | Dicer inh
CCOC(=O)CSc1nc2ccccc2c(=O)n1CC1CCCCC1 | –
O=C(CSc1nccc(-c2cccs2)n1)c1cc(-c2ccc(Cl)c(Cl)c2)no1 | 4.02
O=C(c1cc2n(n1)C(C(F)(F)F)CC(c1ccc(Br)cc1)N2)N1CCOCC1 (configuration not stated) | 4.96
COc1ccc(-c2cnn3c(N)c(-c4ccccc4)cnc23)cc1OC | –
CCn1c(SCC(=O)c2ccccc2)nc2sc3c(c2c1=O)CC(C)(C)OC3 | –
CN(C)CCN1C(=O)C(=O)/C(=C(/O)c2ccc(S(=O)(=O)N(C)C)cc2)C1c1ccccc1F (configuration not stated) | –
O=C1CCC(=O)N1CNc1ccc(F)cc1F | 4.6
Cn1c(=O)oc2cc(S(=O)(=O)Nc3ccc(O)cc3)ccc21 | –
COC(=O)C1=C(C)N(c2cc(C)cc(C)c2)C(=O)C1 | 3.6
O=C(O)c1ccc(NS(=O)(=O)c2ccc3c4c(cccc24)C(=O)S3)cc1 | –
Cn1c(=O)cc(Nc2ccc(Cl)cc2)c2c(=O)n(-c3ccccc3)c(=O)n(-c3ccccc3)c21 | –
CN(C)CCN1CNc2c(c(=O)n(C)c(=O)n2C)C1 | 3.5
O=C(O)CCCCCN1C(=O)c2cccc3cccc(c23)C1=O | –
O=C(CSc1ncc(-c2ccc(Cl)cc2)o1)c1ccc(Cl)cc1 | –
CCCC(=O)c1cc2cc(Br)cc(Br)c2oc1=O | –
CCCCCCNc1c2c3c(cccc3n(C)c1=O)C(=O)c1ccccc1-2 | –
CCCCOc1c(Nc2cccc(OC)c2)c(=O)c1=O | –
COc1ccc(OC(=O)c2ccncc2)cc1 | –
O=C1CCC(=O)N1CNc1cc(C(F)(F)F)cc(C(F)(F)F)c1 | 3.9
Cc1ccccc1NC(=O)/C=C/C(=O)O | –
CCCOc1ccc(-c2cc(OCC)c3c(C)oc(C)c3c(=O)c2)cc1 | –
O=S(=O)(c1ccc(Cl)cc1)n1cnc2ccccc21 | –
Cc1ccc(S(=O)(=O)NNc2ncnc3c(C)csc23)cc1 | –
Cc1ccc(C2=CC(c3ccccc3Cl)n3nc(CCCO)nc3N2)cc1 (configuration not stated) | –
CC(=O)/C(=C\N(C)C)Sc1ccccc1 | –
SMILES | Dicer inh
COc1ccc(C2CC(=O)C3=C(C2)Nc2ccccc2NC3c2cccc3ccccc23)cc1 (configuration not stated) | –
Cc1cc(NC(=O)C(=O)c2ccc(CN3C(=O)c4ccccc4C3=O)o2)on1 | –
Cc1nc(C(F)(F)F)ccc1C(=O)NCCNC(=O)OC(C)(C)C | 4.4
CCOC(=O)NC(Nc1ccccc1)(C(=O)OCC)C(F)(F)F (configuration not stated) | –
CSc1cccc(NC(=O)C(=O)N/N=C/c2ccc(N(C)C)cc2Cl)c1 | –
CC1CCN(C(=O)Cn2cc(C(=O)C3CC3)c3ccccc32)CC1 | 5.1
O=C(Nc1ccc(Cl)cc1)Nc1ccc(Br)c2cccnc12 | –
Cc1cc(Br)c(NC(=S)NNCCC#N)c(Br)c1 | –
O=C1OC(c2ccccc2)=N/C1=C\c1ccc(/C=C2\N=C(c3ccccc3)OC2=O)cc1 | –
COc1ccc(-c2cc(C(=O)O)c3ccccc3n2)c(OC)c1 | 4.5
COc1cccc(C(=O)CC2(O)C(=O)N(CCc3ccccc3)c3ccc(Br)cc32)c1 (configuration not stated) | –
Oc1ccccc1-c1nc(/C=C/c2ccccc2Cl)no1 | –
CC(C)Oc1ccc(C2Nc3ccccc3NC3=C2C(=O)CC(C)(C)C3)cc1 (configuration not stated) | –
Nc1ncnc2sc3c(c12)CCCCC3 | –
O=C(c1cccnc1)N(c1ccc2oc(=O)sc2c1)S(=O)(=O)c1ccc(F)cc1 | 11
CCCCN1Cc2c(n(CC(N)=O)c3cc(-c4ccccc4)nn3c2=O)C1=O | –
Cc1cc(=O)n2[nH]c(-c3cccs3)cc2n1 | –
COC(=O)C1=C(Nc2ccc(OC(=O)c3cccc(C(F)(F)F)c3)cc2)CSC1 | –
Cc1cccc(NCN2C(=O)CCC2=O)n1 | –
CCCCc1c(C)c(C#N)c2nc3ccccc3n2c1N1CCN(CCO)CC1 | –
CCCCCCNc1ncnc2c1sc1nc3c(cc12)COC(C)(C)C3 | –
COc1ccccc1C1N(c2ccccc2)OC(=O)N1c1ccccc1 (configuration not stated) | –
C=CCn1c(=S)sc2c(Sc3nnc(-c4ccncc4)n3C)ncnc21 | –
CC1(C)CC(=O)C2=C(C1)NC(=O)CC2C(=O)Nc1ccc(F)c(Cl)c1 (configuration not stated) | –
C=C(C)Cn1c(NCCO)nc2c1c(=O)[nH]c(=O)n2C | –
SMILES | Dicer inh
CCOC(=O)Cn1c(=O)n(CC(=O)OCC)c2ccccc21 | –
O=S(=O)(c1ccc(Cl)c2ccccc12)N1CCN(c2ccccc2)CC1 | –
COc1ccc(/C=C/C#N)c(Cl)c1OC | –
COc1ccc(S(=O)(=O)N2CCCN(S(=O)(=O)c3ccc(OC)cc3)CC2)cc1 | –
Cc1c(Cl)cccc1NC(=S)N1C(C)CCCC1C (configuration not stated) | –
Nc1ccc(-c2nc3c(Cl)cccc3[nH]2)cc1 | –
Cc1nn2c(C(F)(F)F)cc(-c3cccnc3)nc2c1-c1ccc(Cl)cc1 | –
C=CCn1nnc2sc3c(c2c1=O)CCCC3 | –
CCSCCOC(=O)C1=C(C)NC2=C(C(=O)CC(c3ccccc3)C2)C1c1cccc(F)c1 (configuration not stated) | 3.74
OCCCNNC(=S)Nc1ccc(Cl)cc1Cl | –
O=C(NCc1ccc(Cl)cc1)c1nn2c(C(F)(F)F)cc(-c3ccco3)nc2c1Cl | 4.2
Cc1ccc(-c2nnc(-c3ccc(Br)cc3)o2)cc1 | 3.77
Cc1ccc(NCN2C(=O)c3ccccc3C2=O)c(C)c1 | –
N#C/C(=C\c1ccc(OC(=O)c2cccs2)cc1)c1ccccn1 | –
Cc1nc2c(=O)n(-c3ccc(F)cc3F)nc(C)c2s1 | 3.2
S=c1[nH]c(=S)c2cc(Cl)ccc2[nH]1 | –
CCOC(=O)c1c(NC(=S)N2CCCCC2)sc2c1CCN(C(=O)OCC)C2 | –
O=C1/C(=C/c2ccccc2Cl)CS/C1=C/c1ccccc1Cl | –
O=C(CSC(=S)N1CCOCC1)c1ccc(Cl)cc1 | –
O=C(Nc1ccc(F)cc1)C1Sc2nnc(-c3ccccc3)n2NC1c1ccccc1 (configuration not stated) | –
CN(C)c1ccc(C2C(C#N)=C(N)Oc3c2sc2ccccc32)cc1 (configuration not stated) | 6
CCOc1c(Nc2cccc(OC)c2)c(=O)c1=O | –
Cc1nn(Cc2nnc(SCC(=O)c3ccc(Cl)cc3)n2C)c(C)c1[N+](=O)[O-] | –
COc1cc2c(cc1OC)N1C(=O)c3ccccc3C1(O)OC2=O (configuration not stated) | –
C=CCc1c(C)nc(SC)nc1Nc1ccc(C(=O)OCC)cc1 | –
SMILES | Dicer inh
CN1C(=O)CC(c2ccsc2)Sc2ccccc21 (configuration not stated) | –
CCOC(=O)c1c[nH]c2ccccc2c1=O | 3
C=CCSc1nnc(C)n1-c1ccc(OCc2ccccc2)cc1 | –
COc1ccc(-c2noc(CSc3nc4ccccc4[nH]3)n2)cc1OC | 3.2
O=C1CC(c2cccc(Cl)c2)Cc2nc(N3CCN(Cc4ccccc4)CC3)ncc21 (configuration not stated) | –
Nc1c(C(=O)Nc2ccccc2)sc2nc3c(c(-c4cccnc4)c12)CCC3 | –
Cc1cc(C)n2c(SCC(=O)O)nnc2n1 | –
